For 86 compounds, inhibition results are on record in PubChem BioAssay AID485270 (The Scripps Research Institute Molecular Screening Center, 2010).

In general, inhibition refers to the relative decrease from the control value, in per cent.

The structures appear in SMILES notation. About 5,800 (1.8%) of roughly 330,000 compounds were called active. This is one part of a sample in which actives are shown more often than they occur. Unmarked numbers belong to inactive results. Cut-off read from the data, not from the text of the source: active = inhibition mostly above about 38% (no sharp cut-off); inactive = mostly below about 40%.

The experiment deals with Orexin/Hypocretin receptor type 1 (Homo sapiens) (UniProt O43613). Kind of experiment: blocks the human orexin 1 receptor (AID 485270).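 Note: 0% = agonist challenge alone and 100% = reference antagonist.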 The note with it: OX1R-expressing cells, FRET antagonist read-out; at 6.6 µM; active compounds read high.
Chain of Orexin/Hypocretin receptor type 1 (Homo sapiens) (O43613 whole entry, looked up): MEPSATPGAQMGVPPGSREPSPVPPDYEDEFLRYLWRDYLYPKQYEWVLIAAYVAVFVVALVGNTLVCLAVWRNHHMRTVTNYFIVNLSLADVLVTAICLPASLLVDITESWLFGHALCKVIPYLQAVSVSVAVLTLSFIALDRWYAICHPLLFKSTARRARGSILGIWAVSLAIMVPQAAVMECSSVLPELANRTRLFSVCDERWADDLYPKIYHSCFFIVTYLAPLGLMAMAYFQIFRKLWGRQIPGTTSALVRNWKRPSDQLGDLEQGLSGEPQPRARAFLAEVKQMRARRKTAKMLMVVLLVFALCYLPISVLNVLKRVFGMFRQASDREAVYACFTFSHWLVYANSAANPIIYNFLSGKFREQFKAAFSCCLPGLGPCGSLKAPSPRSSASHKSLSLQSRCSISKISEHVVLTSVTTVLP
With `CC(C)(C)OC(=O)C[C@@H]1C/C=C\C[C@@H](CC(=O)NCCO)C(=O)N[C@H](Cc2c[nH]c3ccccc23)COC1=O`, the inhibition is 3.99%. Next, `COc1ccc(CNc2nc(NCc3ccc(OC)cc3)c3ncn(C4CCCC4)c3n2)cc1`: 15.3%; `CC(=O)c1ccc(NC(=O)CSc2nc3ccccc3c(=O)n2CCCN2CCOCC2)cc1`: 3.62%.

As to `CC(C)N(Cc1ccccc1)C(=O)COC(=O)c1ccccc1SCC(=O)N1CCCC1`, the inhibition is 60.6% (active).

Turning to `CC[C@]12c3[nH]c4ccc(Cl)cc4c3CCN1C(=O)[C@@H](CC(=O)NCCCOC)C[C@@H]2C(=O)N1CCN(C(=O)c2ccco2)CC1`, the inhibition is 1.35%. On to `CC(NC(=O)c1ccccc1SCC(=O)N1CCCC1)c1ccccc1` (stereo unspecified), for which the inhibition was 6.4%. As for `CC(=O)N1CCCc2cc(S(=O)(=O)N3CCCC(C(=O)N4CCN(c5cccc(Cl)c5)CC4)C3)ccc21` (stereo unspecified), the inhibition is 39.7% (active). As for `COc1cc(/C=C/C(=O)OCC(=O)NCCCc2ccccc2)ccc1O`, the inhibition was 5.75%.

As to `O=C1CC2(CCCC2)C(=O)N1CN1CCN(S(=O)(=O)c2ccc(F)cc2F)CC1`, the inhibition is 6.49%.

For `O=C(C1CCCO1)N1CCC(c2nc3ccccc3[nH]2)CC1` (stereo unspecified), the inhibition is -1.4%. Next, `COc1ccc(C)cc1NC(=O)CSc1cccc[n+]1[O-]`: -5.73%; `CCOc1ccccc1Nc1nnc(SCC(=O)NCC2CCCO2)s1` (stereo unspecified): 6.79%. `O=C1c2cccc3cccc(c23)C(=O)N1CCCCCc1n[nH]c(=S)o1`: the inhibition is 47.3%.

Take `NCC(=O)c1cccc2ccc[n+]([O-])c12`: the inhibition is 10.5%. In the case of `CC(C)(C)OC(=O)CNC(=O)c1[nH]cnc1C(=O)N[C@@H](CCCCN)C(=O)OC(C)(C)C`, the inhibition is 10.9%. Next, `COc1ccccc1NC(=O)C1CCCN1S(=O)(=O)c1ccc(Cl)cc1` (stereo unspecified): 62.4% (active); `Cc1ccc(C)c(NC(=O)COC(=O)c2nn(C)c(=O)c3ccccc23)c1`: 4.64%; `Cc1cccc(NC(=O)CSc2nc3[nH]ncc3c(=O)[nH]2)c1`: 10.4%. Next, `O=C(NCc1ccco1)C1CCCN(S(=O)(=O)c2cccc3nonc23)C1` (stereo unspecified): 95.8% (active); `C[C@H]1COC(=O)[C@H](CC(=O)OC(C)(C)C)C/C=C\C[C@@H](CC(=O)N[C@H](CO)Cc2ccccc2)C(=O)N1`: 0.64%. Next, `COc1cc(OC)c2c(-c3cccc(-c4cccc(N)c4)c3)cc(=O)oc2c1`: 7.11%. For `COc1cccc(CC2(CO)CCCN(Cc3ccc(OC(F)F)cc3)C2)c1` (stereo unspecified), the inhibition was 13.4%. The figure for `COc1ccc(CCn2c(NN=C3CCCC3)nc3c2c(=O)[nH]c(=O)n3C)cc1` is 18.2%; for `O=C1CSc2ccc(C(=O)NCc3ccccn3)cc2N1` it is 3.47%; for `CN(C)C(=O)CCc1ccc2c3c([nH]c2c1)[C@]1(C)[C@@H](C(=O)N2CCCCC2)C[C@H](CC(=O)NCCC2=CCCCC2)C(=O)N1CC3` it is 10.5%. On to `COc1cc(Cl)c(C)cc1NC(=O)CSc1nnc(CN2CCCC2)o1`, for which the inhibition is 3.58%. The figure for `COc1ccc(-c2noc(-c3cccc(OC)c3OC)n2)cc1OC` is 45.8% (active); for `COC(=O)CSc1snnc1-c1ccc(Cl)c(Cl)c1` it is 33.7%.

On to `CCN(C(=O)CSc1cccc[n+]1[O-])c1ccccc1`, for which the inhibition was 0.91%. Turning to `COc1cc2ccccc2cc1C(=O)Nc1ccc(NC(=O)c2cccs2)cc1`, the inhibition is 10.3%. For the compound `Cc1ccc2nc3c(cc(C(=O)NCCc4ccccc4)c(=N)n3CC3CCCO3)c(=O)n2c1` (stereo unspecified), the inhibition was 57.5% (active). Next, `CC(=O)OCCC(C)C`: 3.23%.

As to `O=C(/C=C/c1ccc([N+](=O)[O-])o1)NNC(=O)c1ccc(F)cc1`, the inhibition was 57.8% (active).

For `Cc1ccc(NC(=O)CN2CCC(C(N)=O)CC2)cc1[N+](=O)[O-]`, the inhibition is 50.4% (active). `CN(Cc1ccc(CNC[C@H]2O[C@@H](n3cnc4c(N)ncnc43)[C@H](O)[C@@H]2O)o1)S(C)(=O)=O`: the inhibition was -3.7%.

As for `Cc1ccc(NC(=O)Cn2cnc3c(OCc4ccccc4)ncnc32)cc1C`, the inhibition is 6.27%. The figure for `O=[N+]([O-])c1ccc(NCCCO)c(C(F)(F)F)c1` is 28.9%; for `Cc1ccc(-c2cccc([C@H]3[C@@H]4C=CC[C@@H](C)[C@@H]4C(=O)N3Cc3ccccc3)c2)cc1` it is 5.7%; for `CCN(CC)C(=O)[C@H]1CC(CC(=O)NCc2ccco2)C(=O)N2CCc3c([nH]c4ccccc34)[C@]12C` (stereo partly specified) it is 6.65%.

With `COc1ccc(C(=O)NC2CC(C)(C)Cc3c2cnn3-c2ccccc2C)o1` (stereo unspecified), the inhibition was 71.7% (active). In the case of `Nn1c(SCC(=O)NC2CCCc3ccccc32)nnc1C1CC1` (stereo unspecified), the inhibition is 8.92%. With `CN(C)C(=O)CCc1ccc2c3c([nH]c2c1)[C@]1(CCC2CCCC2)[C@@H](C(=O)N2CCOCC2)C[C@H](CC(=O)NCc2ccco2)C(=O)N1CC3`, the inhibition was 5.29%. Regarding `CCN(CC)C(=O)[C@H]1C[C@H](CC(=O)NCC23CC4CC(CC(C4)C2)C3)C(=O)N2CCc3c([nH]c4cc(CCC(=O)N(C)C)ccc34)[C@]12C`, the inhibition was 5.23%. Next, `Cc1cc(NC(=O)CSc2ncc(C(F)(F)F)cc2Cl)no1`: 0.5%; `CCCCCCSc1ccc(-c2nc3ccc(Cl)cn3c2NCc2ccccc2)cc1`: 12.3%. Next, `Cc1cnc(NC(=O)c2ccccn2)s1`: 14.3%. The figure for `CCCCCCSc1ccc([C@@H]2[C@H]3C(=O)N(CC)C(=O)[C@H]3[C@]3(C(=O)OC)CCCCN23)cc1` is 3.69%; for `Cc1ccc(-n2[nH]c(C)c(/C=N/N3C(=O)c4cccc5cccc(c45)C3=O)c2=O)cc1` it is 67% (active). Regarding `COc1ccc(-c2cc3ncccc3cn2)cc1`, the inhibition is 21.6%.

Turning to `COc1ccc(OC)c(NC(=O)C2CCCN2S(=O)(=O)c2cccc3nsnc23)c1` (stereo unspecified), the inhibition was 44.2% (active).

Regarding `CCOc1ccc(NC(=O)CCS(=O)(=O)c2cccc3nsnc23)cc1`, the inhibition was 85.9% (active). The figure for `O=C(COC(=O)c1ccccn1)NNC(=O)c1ccc(Br)cc1` is -0.24%; for `COC(=O)N/N=C/c1c[n+]([O-])c2ccccc2[n+]1[O-]` it is 101% (active); for `COc1ccccc1N(CC(=O)N1CCCCC1)S(=O)(=O)c1ccccc1` it is 13.9%. The figure for `O=[N+]([O-])c1cccc2ncccc12` is 22.2%; for `CCCOc1ccc(Cn2c(O)cc(=O)[nH]c2=O)cc1` it is 6.66%; for `COc1ccc(N2CCN(c3ccc([N+](=O)[O-])cc3Cl)CC2)cc1` it is 11.7%. The figure for `CC1(C)C[C@H]2C3=CCC4[C@@]5(C)CC[C@H](O)[C@](C)(CO)C5CC[C@@]4(C)[C@]3(C)C[C@@H](O)[C@@]2(CO)[C@@H](O)[C@@H]1O` (stereo partly specified) is 6.35%; for `O=C(CCNC(=O)c1ccccc1)Nc1nc2ccccc2s1` it is 7.04%.

With `CCOC(=O)Cn1c(O)c(N=NC(=O)CNC(=O)Cc2ccccc2)c2ccccc21`, the inhibition is 38.3% (active). The figure for `O=C(NCc1ccco1)C1CCCN(S(=O)(=O)c2cnc[nH]2)C1` (stereo unspecified) is 6.51%; for `O=C(Cc1ccc(Cl)c(Cl)c1)Nc1ccc(SC(F)F)cc1` it is 17.7%.

Take `CCOC(=O)C(C)Oc1cccc2c(=O)n(CC(=O)N3CCc4ccccc43)ccc12` (stereo unspecified): the inhibition was 12.2%.

On to `CN(C(=O)c1cccc(NC(=O)C2CCN(C(=O)OC(C)(C)C)CC2)c1)C1CCC1`, for which the inhibition is 5.08%. Next, `CCOCN(C(=O)Cn1c(C(C)O)nc2ccccc21)c1c(C)cccc1CC` (stereo unspecified): 24%; `CN1CCN(CC(=O)Nc2cccc([N+](=O)[O-])c2)CC1`: 28%; `Cn1cnnc1Sc1ccc(S(C)(=O)=O)cc1[N+](=O)[O-]`: 95.8% (active). The figure for `Cc1ccc(NC(=O)CN(C)CC(=O)Nc2cccc(F)c2)cc1[N+](=O)[O-]` is 30%. Regarding `O=C(NCCCCCCNC(=O)NCc1ccco1)NCc1ccco1`, the inhibition is 10.8%. For the compound `CCOC(=O)C1CCN(C(=O)CN2C(=O)NC(C)(c3ccc4cc(OC)ccc4c3)C2=O)CC1` (stereo unspecified), the inhibition is 9.95%. The figure for `Cc1cccc(NC(=O)C2CCCN2S(=O)(=O)c2ccc(F)cc2)c1C` (stereo unspecified) is 50% (active); for `CCCCN(C)CCCNC(=O)c1cc(-c2cccs2)nc2ccccc12` it is 13.3%; for `NS(=O)(=O)c1ccc(CNC(=O)c2ccc(Cl)cc2[N+](=O)[O-])cc1` it is 70.7% (active).

Consider `COCCNc1nc(-c2ccccc2)nc2c1oc1ccccc12`, for which the inhibition was 19.4%. Next, `CC(C)(C)OC(=O)C[C@@H]1C/C=C\C[C@@H](CC(=O)N[C@H](CO)Cc2ccccc2)C(=O)NCCOC1=O`: 5.83%; `O=C(COC(=O)c1cccnc1Cl)Nc1ccc(S(=O)(=O)N2CCOCC2)cc1`: 7%; `O=C(CSc1nnc(-c2c[nH]c3ccccc23)o1)c1ccccc1`: 29.7%. Take `O=C(Nc1ccccc1C(=O)Nc1ccncc1)c1ccc([N+](=O)[O-])cc1`: the inhibition is 16.2%.

As to `CN(CC(=O)NCCc1ccc(S(N)(=O)=O)cc1)CC(=O)Nc1ccc(F)c(F)c1F`, the inhibition was -2.07%. The figure for `CCn1nc(C(=O)NNS(=O)(=O)c2cc(/C=C/C(=O)O)cc(OC)c2OC)c2ccccc2c1=O` is 3.49%; for `O=C(Nc1ccccc1)c1ccc2nsnc2c1` it is 41.3% (active); for `Cc1cccc(NC(=O)c2ccc3nsnc3c2)c1C` it is 34.9%. Consider `CCC1CCCCN1C(=S)NC(=O)c1ccco1` (stereo unspecified), for which the inhibition was 0.14%.

On to `CCCC(=O)Nc1ccc2c(c1)nc(CCNC(=O)c1ccco1)n2C`, for which the inhibition was 7.62%. Next, `O=C(NC(=S)Nc1ccc(Br)cc1F)C1CCCCC1`: 4.65%.

As for `O=C(COc1ccccc1F)NNC(=O)c1cc(Br)ccc1Cl`, the inhibition is 12.4%.
